High-throughput results deposited in PubChem BioAssay by National Center for Advancing Translational Sciences (NCATS).
HT1080 IDH1KD tx: HT-1080 IDH1 knockdown cell toxicity (counter line) | HT-1080 IDH1 knockdown viability, ATP luminescence, 48 h | Potency, µM (doses to about 46.1 µM), actives largely listed as cytotoxic | actives 2% (n = 360,000) | AID 686971
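Assay cells: HT-1080 with IDH1 knockdown, 750 per well, RPMI/5% FBS. Exposure: 48 h at 37 °C following 2 h pre-incubation. Read: CellTiter-Glo luminescence; fitted concentration-response, curve class assigned.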
TDP1 cell noCPT: qHTS for Inhibitors of human tyrosyl-DNA phosphodiesterase 1 (TDP1): qHTS in cells in absence of CPT | DT40 Tdp1-/- hTDP1 cells, no CPT, ATP luminescence, 48 h | Potency, µM (highest dose often 46.2 µM), actives largely listed as inhibitors | actives 15% (n = 420,000) | AID 686978, 2013; also: nearly all actives have a fitted effect of over 55% in size
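Luminescent ATP content (CellTiter-Glo) served as the growth readout. Knockout chicken DT40 cells expressing human TDP1 were exposed to compounds without camptothecin for a minimum 48 hr at 37 °C.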
IL1B secr inh: blocks inflammasome-driven IL-1 beta release; THP-1 LPS/ATP IL-1B secretion, AlphaLISA, 16 h; active compounds read low; activity change, % at 57.5 µM; actives 4.7% (n = 360,000); in the data active = activity change below about -50%; inconclusive = mostly about -30% to -49%
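Secreted IL-1B measured by AlphaLISA bead assay after 16 h compound exposure of THP-1 cells; compounds (final up to 57.5 uM) added 1 h before LPS (250 ng/mL) and ATP (1.25 mM) stimulation; lower signal means less secretion.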
DT40 TDP1 CPT: DT40-hTDP1 cell growth loss with CPT; AID 686979; Potency, µM (titrated, usually from 46.2 µM), usual class: inhibitors; chicken DT40 Tdp1-/-;hTDP1 cells + 20 nM CPT, ATP luminescence, 48 h; actives 12% (n = 420,000); also: nearly all actives have a fitted effect of over 55% in size
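Chicken DT40 Tdp1-/- cells stably complemented with human TDP1 were seeded at 400 cells/well in medium containing 20 nM camptothecin, exposed to pin-transferred compounds, and grown at 37 °C for at least 48 hr. Viability was read as ATP luminescence.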
HT1080-NT tox: kills 2HG-producing HT-1080-NT fibrosarcoma cells. HT-1080-NT fibrosarcoma viability, CellTiter-Glo ATP luminescence, 48 h. actives 1.6% (n = 360,000). Potency, µM (top dose mostly 46.1 µM), actives largely listed as cytotoxic;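 also: NT is the 2HG producing partner of a matched IDH1 knockdown line; nearly all actives have a fitted effect of over 55% in size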
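Viability of the 2HG-overproducing fibrosarcoma line after 48 hours of compound exposure at 37 degrees C was determined by luminescence with CellTiter-Glo, and concentration-effect curves were then fitted and categorized.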
Hits are given with their value; – = inactive; ? = inconclusive; · = no result given. The list is not random: actives were taken first. Their share in the collection is about 19%. Unless noted, calls follow the shape of the dose curve; as a rule, active = well fitted curve in the direction sought with a large enough effect; inconclusive = small, poorly fitted or top-dose-only effect, or another doubt; inactive = no such curve, though single readings can be large; an effect the other way counts as inactive or inconclusive.

SMILES	HT1080 IDH1KD tx	TDP1 cell noCPT	IL1B secr inh	DT40 TDP1 CPT	HT1080-NT tox
O=C(c1ccccc1F)N1CCN(c2ccc([N+](=O)[O-])c3ncccc23)CC1	–	21µM	–	15µM	–
O=C1c2cc(Cl)ccc2OC2(CCNCC2)C12CC(c1ccccc1)=NO2 (centres undefined)	–	16µM	?	21µM	–
Fc1ccc(NC(=S)NCCc2ccccn2)cc1	–	?	–	–	–
CCC(O)CC(C(=O)NNc1ccccc1)C(=O)NNc1ccccc1 (centres undefined)	5.8µM	–	–	–	2.6µM
CSc1cc(-c2ccccc2)n(C)c(=O)c1C#N	–	?	–	–	–
CC1CCN(Cc2nnnn2CCCC(=O)NCCN2CCOCC2)CC1	–	–	–	–	–
O=C(CN1c2ccccc2S(=O)(=O)c2ccccc21)Nc1ccccc1F	–	?	–	–	–
COc1ccc(OCCOC(=O)CCS(=O)(=O)c2ccc(C)cc2)cc1	–	–	–	–	–
COc1ccc(C(=O)Nc2ccc(C3CC3(Cl)Cl)cc2)cc1 (centres undefined)	?	?	–	–	–
COc1ccc(CCNc2c(C=O)c(=O)[nH]c3ccccc23)cc1OC	–	–	–	–	–
COc1cc(NC(=S)NN2CCN(C)CC2)cc(OC)c1OC	?	–	–	–	–
COc1ccc(-c2nc(CNS(=O)(=O)c3ccc(F)cc3)cs2)cc1	·	18.4µM	·	?	·
COc1cc(NC(=O)Cn2ncc3c(=O)oc4ccccc4c32)cc(OC)c1OC	·	–	·	–	·
Cn1c(=O)c2c(nc(N3CCOCC3)n2CCSc2ncccn2)n(C)c1=O	–	23µM	–	21µM	–
COC(=O)c1ccc(CNC(=O)C2CCC(=O)N(CCc3ccccn3)C2)cc1 (centres undefined)	–	–	–	–	–
Cc1cc(=O)n2[nH]c(N)c(N=Nc3ccccc3)c2n1	–	29.1µM	–	?	–
CC(=O)Nc1ccc(S(=O)(=O)N(C)CC(=O)OC(C)C(=O)NC2CCCCC2)cc1 (centres undefined)	–	–	–	–	–
COc1ccc(N2CCN(C(=O)c3c(C)oc4ncnc(N5CCCCC5)c34)CC2)cc1	·	15µM	·	?	·
COc1ccc(CC(=O)NC2CC2)cc1OC	–	–	–	–	–
CCC(C)c1ccc(NC(=O)C2CCCN(c3ncccn3)C2)cc1 (centres undefined)	?	18µM	–	21µM	?
C=C1C=C(C(F)F)n2ncc(C(=O)NCc3ccc(Cl)cc3Cl)c2N1	·	16µM	·	8.9µM	·
CN(CCCNC(=O)c1cn(C)c2ccc(S(=O)(=O)N(C)C)cc2c1=O)c1ccccc1	–	?	–	18µM	–
CCCCCN(C(=O)CCC(=O)OCc1ccc(C(C)C)cc1)c1c(N)n(CCCC)c(=O)[nH]c1=O	–	16µM	–	23µM	–
O=C(NNC(=O)c1cccc(S(=O)(=O)Nc2ccccc2F)c1)c1ccncc1	–	–	–	–	–
CC1=C/C(=C\c2ccc3c(c2)OCO3)C(=O)S1	–	–	–	–	–
SMILES	HT1080 IDH1KD tx	TDP1 cell noCPT	IL1B secr inh	DT40 TDP1 CPT	HT1080-NT tox
COc1ccc(Oc2coc3cc(OC(=O)N4CCOCC4)ccc3c2=O)cc1	–	?	–	16µM	–
COc1ccc(CCC(=O)N2CCN(S(=O)(=O)c3ccc(C)cc3)CC2)cc1	–	–	–	–	–
O=[N+]([O-])c1ccc2nc(NN=Cc3ccc(O)cc3)sc2c1	29.1µM	?	-95.5	29.1µM	?
CN1/C(=C\C(=O)COC(=O)c2ccc([N+](=O)[O-])o2)C(C)(C)c2ccccc21	–	–	–	–	–
S=C(NCc1ccccc1)N1CCn2cccc2C1c1cccnc1 (centres undefined)	–	–	–	–	–
CC1CCCN(C(=O)Cc2cn(Cc3cccc(Cl)c3)c3ccccc23)C1 (centres undefined)	?	15µM	-76	?	?
CCCCC(=O)NC(c1cccc([N+](=O)[O-])c1)c1ccc2cccnc2c1O (centres undefined)	?	2.91µM	–	3.66µM	?
COc1cccc(-c2cc(C(=O)NCCc3ccc(C)cc3)[nH]n2)c1	·	?	·	–	·
COc1ccc(C(OC(=O)c2cccs2)C(=O)NCC2CCCO2)cc1 (centres undefined)	–	–	-59	3.7µM	–
COc1cccc(C(=O)NCCc2csc3nc(-c4ccccc4F)nn23)c1OC	·	15µM	·	26µM	·
CC(C)CC(c1nnnn1CC1CCCO1)N1CCN(c2cccc(Cl)c2)CC1 (centres undefined)	–	16µM	–	26µM	–
COc1ccc(S(=O)(=O)N2CCN(Cc3cc4c(cc3Br)OCCO4)CC2)cc1	–	?	–	–	–
Cc1cccc(OCCNC(=O)c2cc(C3CC3)nc3c2cnn3C(C)C)c1	–	–	–	–	–
COc1ccc(-c2sc(Nc3ccccc3)n[n+]2-c2ccccc2)cc1Br	–	15µM	?	23µM	–
COc1ccc(OCC(=O)NNc2c3ccccc3nc3ccccc23)cc1	?	20.6µM	-51.0	23.1µM	–
COc1ccccc1NC(=O)C1CC(C)OC1=O (centres undefined)	–	–	–	–	–
CC(C)C[C@H]1CN([C@@H](CC(C)C)CN2CCC[C@@H]2CN2C(=S)NC[C@@H]2Cc2ccc(O)cc2)C(=S)N1CCc1ccccc1	?	9.2µM	?	13µM	?
COc1ccc2cc(C(=O)NCc3ccc4c(c3)CCN4C(=O)c3ccc(C)cc3)[nH]c2c1	·	?	·	13µM	·
CC(=O)Nc1nc(-c2ccc3c(c2)CC(C)N3C(=O)C2CC2)c(C)s1 (centres undefined)	–	2.1µM	–	1.2µM	?
CN(C)c1ccc(/C=C/c2nc3ccccc3s2)c(Cl)c1	·	14.1µM	·	?	·
CC(C)Cc1nn2c(=O)cc(COC(=O)c3ccccc3NC(=O)C3CCCCC3)nc2s1	·	–	·	–	·
S=C(NCc1ccc2c(c1)OCO2)Nc1ccc(-c2nc3ccccc3[nH]2)cc1	?	18µM	?	21µM	?
C/C(=N/Nc1ccccc1[N+](=O)[O-])c1ccc([N+](=O)[O-])cc1	–	?	–	–	–
Cc1ccc(NC(=O)C2CCCN(c3nnc(C)c4c(C)n(-c5ccccc5)nc34)C2)cc1Cl (centres undefined)	·	4.1µM	·	12µM	·
Cn1c(=O)c2c(nc(N3CCOCC3)n2Cc2cccc(Br)c2)n(C)c1=O	·	5.8µM	·	9.2µM	·
Cc1cc(NC(=O)CSc2nc3ccccc3[nH]2)n(-c2ccccc2)n1	–	?	–	?	–
COC(=O)c1sc(-c2ccc(Cl)cc2)cc1NC(=O)COCC(=O)O	–	–	–	–	–
Cc1cc(C)c2cc(C#N)c(N3CCCC3)nc2c1	–	?	–	–	–
